The values that follow come from PubChem BioAssay (EPA / NIEHS).

Active and inactive are the calls of the source. Rule for the calls: active = hit-call score of the fitted dose curve at least 0.9, where 1 is the maximum; inactive = score below 0.9.

What all share (conditions): mRNA level, 48 h; actives raise or lower the signal
Read-out in experiment [1]: ABC Transporter (ABCC2), ABCC2 (gene 1244)
In words: LTEA_HepaRG_ABCC2: Life Technologies and Expression Analysis (LTEA) Assay for ABC Transporter (ABCC2) using HepaRG (AID 2283464). Put shortly: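 HepaRG, 48 h post-plating; serum-free induction medium; cpd 8-pt, 100 uM top, half-log, 0.5% DMSO, duplicate, 48 h. Readout: ABCC2 mRNA by qRT-PCR, norm. ACTB/GAPDH/POLR2A. Bidirectional fit vs DMSO baseline.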

Read-out in experiment [2]: Broad substrate specificity ATP-binding cassette transporter ABCG2 (Homo sapiens) (UniProt Q9UNQ0)
In words: LTEA_HepaRG_ABCG2: Life Technologies and Expression Analysis (LTEA) Assay for ABC Transporter (ABCG2) using HepaRG (AID 2283465). Put shortly:
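Differentiated HepaRG cells in serum-free induction medium were exposed for 48 h, in duplicate, to eight half-log concentrations up to 100 uM in 0.5% DMSO. ABCG2 mRNA was measured by TaqMan qRT-PCR, normalized to ACTB, GAPDH and POLR2A, and fitted bidirectionally versus DMSO.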

Read-out in experiment [3]: ATP-citrate lyase (ACLY), ACLY (gene 47)
Description: LTEA_HepaRG_ACLY: Life Technologies and Expression Analysis (LTEA) Assay for ATP-citrate lyase (ACLY) using HepaRG (AID 2283466). Put shortly: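 Differentiated human HepaRG cells in serum-free induction medium exposed 48 h, in duplicate, to eight half-log concentrations from 100 uM top in 0.5% DMSO; ACLY mRNA measured by qRT-PCR, normalized to ACTB, GAPDH, POLR2A, fitted bidirectionally versus DMSO.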

Read-out in experiment [4]: Peroxisomal acyl-coenzyme A oxidase 1 (ACOX1) gene, ACOX1 (gene 51)
Description: LTEA_HepaRG_ACOX1: Life Technologies and Expression Analysis (LTEA) Assay for Peroxisomal acyl-coenzyme A oxidase 1 (ACOX1) gene using HepaRG (AID 2283467). Put shortly: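 Differentiated human HepaRG cells were exposed in duplicate for 48 h in serum-free induction medium to eight half-log concentrations up to 100 uM in 0.5% DMSO. ACOX1 mRNA was then quantified by TaqMan qRT-PCR, normalized to ACTB, GAPDH and POLR2A.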

Read-out in experiment [5]: Alkaline Phosphatase, Placental (ALPP) gene, ALPP (gene 250)
In words: LTEA_HepaRG_ALPP: Life Technologies and Expression Analysis (LTEA) Assay for Alkaline Phosphatase, Placental (ALPP) gene using HepaRG (AID 2283468). Put shortly:
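HepaRG, 48 h plating then 48 h dosing, serum-free induction medium, 0.5% DMSO. 8 conc, half-log, max 100 uM, duplicates. Endpoint: ALPP transcript by qRT-PCR, housekeeping-normalized; gain or loss fitted vs DMSO.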

Read-out in experiment [6]: Bcl-2 (BAX) gene, BAX (gene 581)
In words: LTEA_HepaRG_BAX: Life Technologies and Expression Analysis (LTEA) Assay for Bcl-2 (BAX) gene using HepaRG (AID 2283470). Put shortly:
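Concentration-response endpoint fitted in both directions relative to 0.5% DMSO vehicle. Human HepaRG cultures receive test chemicals for 48 h at up to 100 uM; BAX mRNA is quantified by qRT-PCR against housekeeping genes.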

Read-out in experiment [7]: adenosine kinase (ADK) gene, ADK (gene 132)
In words: LTEA_HepaRG_ADK: Life Technologies and Expression Analysis (LTEA) Assay for adenosine kinase (ADK) gene using HepaRG (AID 2283471). Put shortly:
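ADK expression quantified by qRT-PCR, normalised to three housekeeping genes, after 48 h exposure of HepaRG cells to eight concentrations (top 100 uM, half-log steps, duplicate, 0.5% DMSO). Up- or down-regulation fitted relative to vehicle.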

Read-out in experiment [8]: Alpha-fetoprotein (AFP) gene, AFP (gene 174)
In words: LTEA_HepaRG_AFP: Life Technologies and Expression Analysis (LTEA) Assay for Alpha-fetoprotein (AFP) gene using HepaRG (AID 2283472). Put shortly:
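After a 48 h plating period, cells are moved to serum-free induction medium and dosed in duplicate (100 uM maximum, half-log dilutions, 0.5% DMSO) for another 48 h. Total RNA goes to TaqMan qRT-PCR; AFP signal is housekeeping-normalized.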

Read-out in another experiment: BCL2L11 (gene 10018)
In words: LTEA_HepaRG_BCL2L11: Life Technologies and Expression Analysis (LTEA) Assay for Bcl-2 (BCL2L11) gene using HepaRG (AID 2283473). Put shortly:
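Read-out is BCL2L11 transcript level by qRT-PCR, normalized to three housekeeping genes and fitted bidirectionally against 0.5% DMSO vehicle. HepaRG cells received chemicals for 48 h in serum-free induction medium, 100 uM down in half-log dilutions.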

Read-out in experiment [9]: Apolipoprotein A-V (APOA5) gene, APOA5 (gene 116519)
Description: LTEA_HepaRG_APOA5: Life Technologies and Expression Analysis (LTEA) Assay for Apolipoprotein A-V (APOA5) gene using HepaRG (AID 2283474). Put shortly: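 Readout is APOA5 transcript level by qRT-PCR on Fluidigm dynamic arrays, normalized to three housekeeping genes. HepaRG cultures received chemicals for 48 h at up to 100 uM (half-log steps, 0.5% DMSO), with gain or loss scored relative to DMSO.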

Read-out in experiment [10]: Apoptosis regulator Bcl-2 (Homo sapiens) (UniProt P10415)
Description: LTEA_HepaRG_BCL2: Life Technologies and Expression Analysis (LTEA) Assay for Bcl-2 gene using HepaRG (AID 2283475).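 Note: BCL2 transcript by TaqMan qRT-PCR normalised to ACTB GAPDH and POLR2A.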 Put shortly: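 Expression change of BCL2 mRNA in HepaRG after 48 h dosing, quantified by TaqMan qRT-PCR against three endogenous controls. Concentration-response used eight points up to 100 uM, vehicle 0.5% DMSO.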

Read-out in experiment [11]: Bcl-2 (BID) gene, BID (gene 637)
Description: LTEA_HepaRG_BID: Life Technologies and Expression Analysis (LTEA) Assay for Bcl-2 (BID) gene using HepaRG (AID 2283476). Put shortly: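 Gain or loss of BID expression is fitted relative to 0.5% DMSO vehicle. Human HepaRG liver cells received a 48 h chemical exposure over an eight-point concentration range.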

Read-out in another experiment: Caspase-3 (Homo sapiens) (UniProt P42574)
Description: LTEA_HepaRG_CASP3: Life Technologies and Expression Analysis (LTEA) Assay for cysteine-aspartic acid protease (CASP3) using HepaRG (AID 2283477). Put shortly: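 Read-out is CASP3 mRNA level by TaqMan qRT-PCR in human HepaRG cells after 48 h chemical exposure. Eight half-log concentrations topping at 100 uM were tested in 0.5% DMSO; gain or loss was fitted relative to DMSO.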

Read-out in experiment [12]: Cytochrome P450 (CYP24A1), CYP24A1 (gene 1591)
In words: LTEA_HepaRG_CYP24A1: Life Technologies and Expression Analysis (LTEA) Assay for Cytochrome P450 (CYP24A1) using HepaRG (AID 2283478). Put shortly: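 HepaRG, 48 h chemical exposure, 8-pt half-log CRC from 100 uM, 0.5% DMSO vehicle, duplicates. Endpoint: CYP24A1 mRNA by Fluidigm TaqMan qRT-PCR, normalized ACTB/GAPDH/POLR2A; gain/loss fit vs DMSO.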

Read-out in experiment [13]: Cytochrome P450 (CYP1A2), CYP1A2 (gene 1544)
Description: LTEA_HepaRG_CYP1A2: Life Technologies and Expression Analysis (LTEA) Assay for Cytochrome P450 (CYP1A2) using HepaRG (AID 2283479). Put shortly:
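CYP1A2 transcript induction or loss, quantified by Fluidigm qRT-PCR against three housekeeping genes, was fitted bidirectionally against 0.5% DMSO controls. Human HepaRG cells received eight half-log concentrations from 100 uM over 48 h.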

Read-out in experiment [14]: cysteine-aspartic acid protease (CASP8), CASP8 (gene 841)
Description: LTEA_HepaRG_CASP8: Life Technologies and Expression Analysis (LTEA) Assay for cysteine-aspartic acid protease (CASP8) using HepaRG (AID 2283480). Put shortly: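 Differentiated human HepaRG cells, plated 48 h then switched to serum-free induction medium, were exposed in duplicate for 48 h to 8 half-log concentrations up to 100 uM in 0.5% DMSO. CASP8 mRNA was quantified by qRT-PCR, normalized to ACTB/GAPDH/POLR2A.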

Read-out in experiment [15]: Cytochrome P450 (CYP2B6), CYP2B6 (gene 1555)
Description: LTEA_HepaRG_CYP2B6: Life Technologies and Expression Analysis (LTEA) Assay for Cytochrome P450 (CYP2B6) using HepaRG (AID 2283481). Put shortly:
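HepaRG cells plated 48 h, switched to serum-free induction medium, then dosed 48 h (8 points, half-log from 100 uM, 0.5% DMSO). RNA isolated; CYP2B6 expression measured by qRT-PCR; gain or loss fitted relative to DMSO.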

Read-out in experiment [16]: Cytochrome P450 2C19 (Homo sapiens) (UniProt P33261)
In words: LTEA_HepaRG_CYP2C19: Life Technologies and Expression Analysis (LTEA) Assay for CYP2C19 using HepaRG (AID 2283482). Put shortly: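 Transcript levels of CYP2C19 were quantified by qRT-PCR after HepaRG cells were treated for 48 hours with test chemicals up to 100 uM (eight half-log concentrations, 0.5% DMSO vehicle). Gain or loss of signal was fitted relative to DMSO.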

Read-out in a further experiment: CYP2C8 (gene 1558)
In words: LTEA_HepaRG_CYP2C8: Life Technologies and Expression Analysis (LTEA) Assay for CYP2C8 using HepaRG (AID 2283483). Put shortly:
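Differentiated human HepaRG cells were exposed for 48 h in serum-free induction medium to eight half-log concentrations up to 100 uM in 0.5% DMSO, in duplicate. CYP2C8 mRNA was measured by TaqMan qRT-PCR, normalized to ACTB, GAPDH and POLR2A, and fitted bidirectionally against DMSO.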

Apoptosis regulator Bcl-2 (Homo sapiens), sequence (P10415 whole entry, looked up): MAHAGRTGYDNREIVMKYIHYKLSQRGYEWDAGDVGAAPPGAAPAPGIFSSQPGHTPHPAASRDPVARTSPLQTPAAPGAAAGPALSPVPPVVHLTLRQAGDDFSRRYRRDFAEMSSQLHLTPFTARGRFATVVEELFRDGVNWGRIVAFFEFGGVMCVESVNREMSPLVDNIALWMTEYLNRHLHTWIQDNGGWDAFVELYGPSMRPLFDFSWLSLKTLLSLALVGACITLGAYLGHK
Broad substrate specificity ATP-binding cassette transporter ABCG2 (Homo sapiens), sequence (Q9UNQ0 whole entry, looked up): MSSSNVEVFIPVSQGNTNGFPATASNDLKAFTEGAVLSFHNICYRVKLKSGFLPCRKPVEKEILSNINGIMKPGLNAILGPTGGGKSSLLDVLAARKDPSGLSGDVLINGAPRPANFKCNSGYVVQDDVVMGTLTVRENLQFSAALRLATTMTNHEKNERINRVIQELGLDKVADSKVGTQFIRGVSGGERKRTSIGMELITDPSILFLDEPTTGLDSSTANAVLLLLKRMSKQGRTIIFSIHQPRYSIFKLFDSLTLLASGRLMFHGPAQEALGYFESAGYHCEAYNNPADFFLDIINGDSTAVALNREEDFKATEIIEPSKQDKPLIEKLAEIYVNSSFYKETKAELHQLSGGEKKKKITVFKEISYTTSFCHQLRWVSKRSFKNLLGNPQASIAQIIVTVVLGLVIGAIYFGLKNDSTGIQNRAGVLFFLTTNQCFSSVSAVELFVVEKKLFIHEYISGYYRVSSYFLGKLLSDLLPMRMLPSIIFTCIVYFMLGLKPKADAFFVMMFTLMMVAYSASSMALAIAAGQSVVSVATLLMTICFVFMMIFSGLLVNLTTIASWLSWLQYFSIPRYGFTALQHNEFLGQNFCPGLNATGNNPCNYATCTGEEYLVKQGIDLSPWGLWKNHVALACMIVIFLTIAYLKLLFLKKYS
Cytochrome P450 2C19 (Homo sapiens), sequence (P33261 whole entry, looked up): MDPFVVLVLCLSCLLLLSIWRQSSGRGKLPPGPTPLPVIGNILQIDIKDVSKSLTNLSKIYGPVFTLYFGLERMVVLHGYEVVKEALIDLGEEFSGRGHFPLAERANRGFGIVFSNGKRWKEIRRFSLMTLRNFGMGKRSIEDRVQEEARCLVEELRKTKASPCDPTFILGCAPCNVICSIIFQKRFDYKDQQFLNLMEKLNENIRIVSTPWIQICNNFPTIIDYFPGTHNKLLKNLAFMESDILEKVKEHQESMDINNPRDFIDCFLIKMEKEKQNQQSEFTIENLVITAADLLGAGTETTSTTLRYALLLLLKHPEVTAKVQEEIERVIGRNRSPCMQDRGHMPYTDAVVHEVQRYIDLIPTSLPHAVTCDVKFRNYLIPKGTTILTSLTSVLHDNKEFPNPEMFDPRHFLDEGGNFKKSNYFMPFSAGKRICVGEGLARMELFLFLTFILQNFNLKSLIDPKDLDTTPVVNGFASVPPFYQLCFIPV
Caspase-3 (Homo sapiens), sequence (P42574 whole entry, looked up): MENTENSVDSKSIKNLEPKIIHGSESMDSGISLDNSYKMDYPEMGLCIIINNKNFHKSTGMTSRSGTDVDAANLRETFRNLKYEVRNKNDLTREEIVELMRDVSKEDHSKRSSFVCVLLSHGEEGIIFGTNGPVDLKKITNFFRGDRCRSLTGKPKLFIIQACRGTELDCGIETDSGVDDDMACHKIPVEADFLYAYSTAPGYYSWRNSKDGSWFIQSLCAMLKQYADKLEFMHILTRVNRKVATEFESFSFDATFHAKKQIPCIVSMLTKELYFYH

As usually defined, the AC50 is the concentration giving half of the maximal activity seen. In the case of `[N-]=[N+]=[N-]`, the compound was called inactive in experiment [1], in [4], in [5], in experiment [6], in experiment [7] and in experiment [11]. Besides, the result (in the experiment with Caspase-3 (Homo sapiens); in experiment [12]; in experiment [13]; in experiment [14]; in experiment [16]) was inactive. The AC50 was 34.4 µM (active) in [2]; 73.4 µM (active) in experiment [3]; 77.9 µM (active) in experiment [8]; 80.6 µM (active) with BCL2L11 (gene 10018); 50 µM (active) in [9]; 76.8 µM (active) in experiment [10]. Further, the AC50 in experiment [15] is 88.3 µM (active); with CYP2C8 (gene 1558), 79.9 µM (active).
On to `O=C(O)C1C(C(=O)O)C2(Cl)C(Cl)=C(Cl)C1(Cl)C2(Cl)Cl` (centres undefined), for which the compound was classed as inactive in experiment [1], in experiment [2], in [3], in experiment [4], in experiment [5] and in experiment [6]. For the same compound, the outcome (in experiment [7]; in experiment [8]; in the experiment with BCL2L11 (gene 10018); in [9]; in experiment [10]; in experiment [11]) was inactive. For the same compound, the result (with Caspase-3 (Homo sapiens); in [12]; in [13]; in [14]; in experiment [15]; in experiment [16]) was inactive. Moreover, the call in the experiment with CYP2C8 (gene 1558) was inactive.
Consider `CCCN(CCC)c1c([N+](=O)[O-])cc(C(C)C)cc1[N+](=O)[O-]`, for which the AC50 was 18.3 µM (active) in experiment [1]; 18.1 µM (active) in experiment [2]; 0.129 µM (active) in [3]; 50 µM (active) in experiment [8]; 0.106 µM (active) with BCL2L11 (gene 10018); 0.123 µM (active) in [9]. Moreover, the AC50 in experiment [11] is 119 nM (active); in experiment [13], 27.3 µM (active); in experiment [15] it was 9.38 µM (active); in experiment [16], 9.77 µM (active); with CYP2C8 (gene 1558), 13.2 µM (active). For the same compound, the outcome (in experiment [4]; in experiment [5]; in experiment [6]; in [7]; in experiment [10]; with Caspase-3 (Homo sapiens)) was inactive. In addition, the compound was classed as inactive in experiment [12] and in experiment [14].
For `CC(C)(C)c1ccc(O)cc1`, the outcome in experiment [1], in experiment [2], in experiment [3], in experiment [4], in experiment [5] and in experiment [6] was inactive. Moreover, the compound was called inactive (in [7]; in [8]; with BCL2L11 (gene 10018); in [9]; in experiment [10]; in experiment [11]). For the same compound, the compound was classed as inactive (with Caspase-3 (Homo sapiens); in [14]).
Consider `ClC1=C(Cl)C2(Cl)C3C(Cl)C(Cl)CC3C1(Cl)C2(Cl)Cl` (centres undefined), for which the AC50 in experiment [1] is 8.61 µM (active); in [2] it was 21.4 µM (active); in [3] it was 85.9 µM (active); in [5], 9.92 µM (active); in experiment [8] it was 15.2 µM (active); in experiment [9], 50 µM (active). Moreover, the AC50 in [15] is 0.994 µM (active); in [16], 2.42 µM (active); with CYP2C8 (gene 1558), 2.17 µM (active). Further, the compound was called inactive (in [4]; in [6]; in experiment [7]; in the experiment with BCL2L11 (gene 10018); in experiment [10]; in [11]). The outcome (in the experiment with Caspase-3 (Homo sapiens); in experiment [12]; in experiment [13]; in [14]) was inactive.
Regarding `Cc1ccc(O)cc1C`, the compound was classed as inactive in experiment [1], in experiment [2], in experiment [3], in [4], in experiment [5] and in [6]. The outcome (in experiment [7]; in experiment [8]; in the experiment with BCL2L11 (gene 10018); in [9]; in experiment [10]; in experiment [11]) was inactive. For the same compound, the compound was classed as inactive (with Caspase-3 (Homo sapiens); in [14]).
